From PubChem BioAssay (Tox21)
Inconclusive results are not listed. Activity calls are given as the source filed them. Unless noted, calls come from the whole dose curve; as a rule, active = well fitted curve in the direction sought with a large enough effect in the repeat runs; inconclusive = weak or mixed curves; inactive = no such curve, though single readings can be large; an effect the other way counts as inactive or inconclusive.

How the values were obtained:
[1] = qHTS assay for small molecule agonists of the p53 signaling pathway (AID 651631; calls by dose curve; note: nearly all actives have a fitted effect of over 15% in size)
Method in brief: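 HCT-116 p53RE-bla reporter line, 16 h compound treatment at 37 °C, then fluorescence after 2 h with B/G FRET substrate.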

[2] = qHTS assay for small molecules that induce genotoxicity in human embryonic kidney cells expressing luciferase-tagged ATAD5 (AID 651632); note: nearly all actives have a fitted effect of over 15% in size
Method in brief: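 Genotoxicity read-out via ATAD5-luciferase: HEK293T cells, 16 hr compound incubation at 37C, Amplite detection.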

[3] = qHTS assay for small molecule agonists of the p53 signaling pathway - cell viability (AID 651633; calls by dose curve;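 note: p53RE-bla HCT reporter cells with a stable beta-lactamase p53 reporter; series mostly up to about 83 µM; nearly all actives have a fitted effect of over 30% in size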)
Method in brief: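 p53RE-bla cells were treated with compound for 16 hours at 37 C. Cytotoxicity was then measured as CellTiter-Glo luminescence after 30 min at room temperature.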

[4] = qHTS assay for small molecules that induce genotoxicity in human embryonic kidney cells expressing luciferase-tagged ATAD5 - cell viability (AID 651634; calls by dose curve; note: nearly all actives have a fitted effect of over 25% in size)
Method in brief: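 Live-cell protease activity (CellTiter-Fluor, fluorescence) indicates viability. HEK293T cells with luciferase-tagged ATAD5; 15.5 hr compound treatment at 37C.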

[5] = qHTS assay for small molecule disruptors of the mitochondrial membrane potential - cell viability (AID 720634; calls by dose curve;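 note: human HepG2 liver cancer cells; series mostly up to about 83 µM; nearly all actives have a fitted effect of over 20% in size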)
Method in brief: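 Human hepatoma HepG2 cells were treated for 1 hr with test chemicals, then given m-MPI dye and CellTiter-Glo. Cell viability reflects luminescence proportional to cellular ATP.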

[6] = qHTS assay for small molecule disruptors of the mitochondrial membrane potential (AID 720635)
Method in brief: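 HepG2 cells exposed to compound 1 hr at 37C, then Mito-MPS dye 30 min. Ratio read of aggregate (540/590 nm) versus monomer (490/535 nm) fluorescence.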

[7] = qHTS assay to test for compound auto fluorescence at 590 nm (red) in HepG2 cells (AID 720674)
Method in brief: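 Fluorescence at 590 nm emission following 540 nm excitation was recorded from HepG2 wells one hour after compound transfer, with DMSO-only wells as vehicle and Rose Bengal sodium equivalency as the scale.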

[8] = qHTS assay to test for compound auto fluorescence at 460 nm (blue) in HEK293 cells (AID 720678)
Method in brief: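 Cells were seeded and left to adhere for 4-5 hr at 37C. Compounds were then pin-transferred. After an overnight incubation at 37C under 5% CO2, intrinsic fluorescence at 405/460 nm was measured and referenced to triamterene.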

[9] = qHTS assay to test for compound auto fluorescence at 590 nm (red) in HEK293 cells (AID 720679)
Method in brief: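 Each well held 2,000 HEK293 cells in medium containing 10% dialyzed FBS. Following 4-5 hr attachment at 37C, 23 nL test compound or DMSO was added; plates sat overnight, and red fluorescence (540/590nm) was recorded.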

[10] = qHTS assay to test for compound auto fluorescence at 535 nm (green) in HEK293 cells (AID 720680)
[11] = qHTS assay to test for compound auto fluorescence at 460 nm (blue) in HEK293 cell free culture (AID 720681)
Method in brief: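 Compounds were added to cell-free DMEM with 10% FBS and fluorescence read directly. The blue channel used 405 nm excitation and 460 nm emission, with triamterene as the reference fluorophore.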

[12] = qHTS assay to test for compound auto fluorescence at 535 nm (green) in HEK293 cell free culture (AID 720682)
Method in brief: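 Steps: dispense DMEM/10% FBS into empty wells; pin in compound or DMSO; measure fluorescence at 485/535 nm. Values are fluorescein equivalents.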

[13] = qHTS assay to test for compound auto fluorescence at 590 nm (red) in HEK293 cell free culture (AID 720683)
Method in brief: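 Cell-free wells of DMEM with 10% FBS received compound, and intrinsic fluorescence was read at excitation/emission 540/590 nm. Values expressed as equivalence to Rose Bengal sodium.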

[14] = qHTS assay to test for compound auto fluorescence at 590 nm (red) in HepG2 cell free culture (AID 720684)
Method in brief: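 Compound was pinned into wells holding MEM with 10% FBS and no cells, and red fluorescence was read at Ex/Em 540/590 nm. Signal is expressed as auto fluorescence equivalency relative to Rose Bengal sodium.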

[15] = qHTS assay to test for compound auto fluorescence at 460 nm (blue) in HepG2 cell free culture (AID 720685)
Method in brief: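 Compound (23 nL) or DMSO pinned into cell-free MEM with 10% FBS; blue fluorescence read at 405/460 nm excitation/emission, expressed as auto-fluorescence equivalency to triamterene.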

[16] = qHTS assay to test for compound auto fluorescence at 535 nm (green) in HepG2 cell free culture (AID 720686)
[17] = qHTS assay to test for compound auto fluorescence at 460 nm (blue) in HepG2 cells (AID 720687)
Method in brief: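 HepG2 cells in MEM with 10% FBS, attached overnight at 37 C, were exposed to compound or DMSO for 1 hr at 37 C, 5% CO2. Blue fluorescence was read at 405/460 nm, with triamterene as reference fluorophore.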

[18] = molecular target: Glucocorticoid receptor (Homo sapiens) (UniProt P04150); experiment: qHTS assay to identify small molecule antagonists of the glucocorticoid receptor (GR) signaling pathway (AID 720692; active = well fitted inhibition curve with a large enough effect in the signal ratio in the repeat runs, not every such curve was filed as active; the % refers to the signal ratio)
Method in brief: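 Fluorescence from cleaved LiveBLAzer B/G FRET substrate reports GRE-driven beta-lactamase in HeLa cells; compounds are tested against 5 nM dexamethasone (final) over 18 h at 37 C, substrate incubation 2 h at room temperature.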

[19] = qHTS assay to test for compound auto fluorescence at 535 nm (green) in HepG2 cells (AID 720675)
[20] = molecular target: Glucocorticoid receptor (Homo sapiens) (UniProt P04150); experiment: qHTS assay to identify small molecule agonists of the glucocorticoid receptor (GR) signaling pathway (AID 720691; active = well fitted activation curve with a large enough effect in the signal ratio in the repeat runs, not every such curve was filed as active; the % refers to the signal ratio)
Method in brief: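 Beta-lactamase reporter activity, read as fluorescence intensity, was measured in GR-bla HeLa cells exposed to compounds for 18 h at 37 C and then loaded with LiveBLAzer B/G FRET substrate for 2 h at room temperature.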

Measured: Potency

Chain of Glucocorticoid receptor (Homo sapiens) (P04150 whole entry, looked up): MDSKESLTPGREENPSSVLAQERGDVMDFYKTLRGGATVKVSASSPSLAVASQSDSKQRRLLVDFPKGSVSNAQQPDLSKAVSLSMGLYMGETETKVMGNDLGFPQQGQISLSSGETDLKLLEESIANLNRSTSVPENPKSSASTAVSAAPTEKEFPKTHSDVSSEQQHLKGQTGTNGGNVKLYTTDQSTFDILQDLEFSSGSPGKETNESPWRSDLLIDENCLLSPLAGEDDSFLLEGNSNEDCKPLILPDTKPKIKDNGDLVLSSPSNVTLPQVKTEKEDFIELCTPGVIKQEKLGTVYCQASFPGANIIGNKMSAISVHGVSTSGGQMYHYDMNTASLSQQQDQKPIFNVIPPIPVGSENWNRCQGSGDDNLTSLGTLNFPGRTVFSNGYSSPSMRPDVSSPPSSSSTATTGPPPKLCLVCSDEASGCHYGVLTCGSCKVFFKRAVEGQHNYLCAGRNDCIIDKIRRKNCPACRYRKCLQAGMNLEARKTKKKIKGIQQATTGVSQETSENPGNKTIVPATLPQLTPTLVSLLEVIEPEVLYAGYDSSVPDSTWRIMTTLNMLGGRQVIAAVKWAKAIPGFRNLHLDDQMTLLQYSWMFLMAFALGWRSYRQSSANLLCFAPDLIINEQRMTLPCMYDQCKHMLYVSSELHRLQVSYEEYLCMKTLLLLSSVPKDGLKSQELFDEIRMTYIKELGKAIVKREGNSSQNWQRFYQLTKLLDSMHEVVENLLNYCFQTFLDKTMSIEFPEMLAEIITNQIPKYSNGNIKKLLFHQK

Cc1nnc(C(=O)NC(C)(C)c2nc(C(=O)NCc3ccc(F)cc3)c(O)c(=O)n2C)o1
inactive: [1] | [2] | [3] | [4] | [5] | [6] | [7] | [8] | [9] | [10] | [11] | [12] | [13] | [14] | [15] | [16] | [17] | [18]

C=CCn1cc[n+](C)c1
inactive: [1] | [2] | [3] | [4] | [5] | [6] | [7] | [19] | [8] | [9] | [10] | [12] | [13] | [14] | [15] | [16] | [17] | [18]

CC1(C)C(=O)C(C)(C)C1=O
inactive: [1] | [2] | [3] | [4] | [5] | [6] | [7] | [19] | [8] | [9] | [11] | [12] | [14] | [16] | [17]

COCCCOc1cc(C[C@@H](C[C@H](N)[C@@H](O)C[C@H](C(=O)NCC(C)(C)C(N)=O)C(C)C)C(C)C)ccc1OC
inactive: [1] | [2] | [3] | [4] | [5] | [6] | [7] | [19] | [9] | [10] | [11] | [12] | [13] | [14] | [15] | [16] | [17] | [20] | [18]

CCCCC(CC)COC(=O)CC#N (centres undefined)
inactive: [1] | [2] | [3] | [4] | [5] | [6] | [7] | [8] | [9] | [11] | [12] | [13] | [14] | [15] | [17]

CCO/C=C1\N=C(c2ccccc2)OC1=O
inactive: [1] | [2] | [3] | [4] | [5] | [6] | [7] | [8] | [9] | [11] | [12] | [13] | [14] | [15] | [16] | [17] | [20]

CC(C)(C)OC(=O)c1ccccc1C(=O)O
inactive: [1] | [2] | [3] | [4] | [5] | [6] | [7] | [8] | [9] | [10] | [12] | [13] | [14] | [15] | [16] | [17]

C/C=C/C(=O)CCCC
inactive: [1] | [2] | [3] | [4] | [5] | [6] | [7] | [19] | [8] | [9] | [10] | [12] | [13] | [14] | [15] | [16] | [17]

O=C(O)Cc1ccccc1Oc1ccc(Cl)cc1Cl
inactive: [1] | [2] | [3] | [4] | [5] | [6] | [7] | [19] | [8] | [9] | [11] | [12] | [13] | [14] | [15] | [16] | [17] | [20]

CCCCCCCCOCCC#N
inactive: [1] | [2] | [3] | [4] | [5] | [6] | [7] | [19] | [8] | [9] | [11] | [12] | [13] | [14] | [15] | [16] | [17]

Cc1cccc(N)n1
inactive: [1] | [2] | [3] | [4] | [5] | [6] | [7] | [19] | [8] | [9] | [11] | [12] | [13] | [14] | [16] | [17]

COc1ccc(Cl)cc1C
inactive: [1] | [2] | [3] | [4] | [5] | [6] | [7] | [8] | [9] | [11] | [12] | [13] | [14] | [15] | [16] | [17] | [20] | [18]

CCOC(=O)[C@H](CCc1ccccc1)N[C@H]1CS[C@H](c2cccs2)CN(CC(=O)O)C1=O
inactive: [1] | [2] | [3] | [4] | [5] | [6] | [7] | [19] | [8] | [9] | [10] | [12] | [13] | [14] | [15] | [16] | [17] | [20] | [18]

COc1cc(C(=O)NC2CCCNC2)cc(OC)c1OC (centres undefined)
inactive: [1] | [2] | [3] | [4] | [5] | [6] | [7] | [19] | [8] | [9] | [10] | [11] | [12] | [14] | [16] | [17] | [20] | [18]

CCCOc1ccc(C(=O)OCCN(CC)CC)cc1N
inactive: [1] | [2] | [3] | [4] | [5] | [6] | [7] | [19] | [8] | [9] | [12] | [13] | [14] | [15] | [16] | [17] | [20] | [18]
